In PubChem BioAssay (Tox21):
Inconclusive results are not listed. Values without a mark were called inactive. The call rests on the fitted dose curve.

Biological target: 5-hydroxytryptamine receptor 2A (Homo sapiens) (UniProt P28223)
Assay: 5-hydroxytryptamine receptor 2A (HTR2A) small molecule antagonists, cell-based qHTS assay (AID 1963586); further: nearly all actives have a fitted effect of over 45% in size
Conditions: HTR2A-CHO cells, DOI-induced calcium flux, fluorescence; series mostly up to 61.5 µM; activity, negative = inhibition: at the top concentration
Procedure, shortened: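 CHO cells stably expressing human HTR2A were plated for 18 h at 37 C, then loaded with calcium dye for 1 h. Compounds were preincubated 5 min at room temperature before DOI (4 nM solution) was added. Kinetic fluorescence was read for 3 min.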
On the % scale 0 is the no-effect control and ±100 the full control effect.

Chain of 5-hydroxytryptamine receptor 2A (Homo sapiens) (P28223 whole entry, looked up): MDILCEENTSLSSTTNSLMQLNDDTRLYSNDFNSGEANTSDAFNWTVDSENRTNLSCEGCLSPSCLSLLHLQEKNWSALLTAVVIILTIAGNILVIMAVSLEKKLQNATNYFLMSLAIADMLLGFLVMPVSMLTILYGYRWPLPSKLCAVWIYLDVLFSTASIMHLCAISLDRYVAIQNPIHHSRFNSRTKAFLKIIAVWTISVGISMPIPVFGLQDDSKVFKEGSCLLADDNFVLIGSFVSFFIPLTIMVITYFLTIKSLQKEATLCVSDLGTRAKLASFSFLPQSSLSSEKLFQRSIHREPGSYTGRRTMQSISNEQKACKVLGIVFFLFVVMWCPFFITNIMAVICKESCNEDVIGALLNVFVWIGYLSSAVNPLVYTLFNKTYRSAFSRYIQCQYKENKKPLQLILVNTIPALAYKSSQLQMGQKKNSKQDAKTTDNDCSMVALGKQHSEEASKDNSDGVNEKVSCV

SMILES	activity, negative = inhibition
CC(C)[C@H](C(=O)O[C@H](C#N)c1cccc(Oc2ccccc2)c1)c1ccc(Cl)cc1	6.12%
CCC(C(N)=O)N1CCCC1=O (configuration not stated)	63.3% [at 28.5 µM]
CCOC(=O)C(Cl)Cc1cc(-n2nc(C)n(C(F)F)c2=O)c(F)cc1Cl (configuration not stated)	-3.15%
CCO/N=C(\CC)C1=C(O)CC(c2c(C)cc(C)cc2C)CC1=O (configuration not stated)	3.25%
Oc1ccc2ccc3cccc4ccc1c2c34	-33.1%
O=C(O)CCCCCCNC1c2ccccc2CCc2ccccc21	1.61% [at 28.5 µM]
COP(=O)(OC)O/C(=C\Cl)c1cc(Cl)c(Cl)cc1Cl	-1.3%
CS(=O)(=O)c1ccc(C(=O)C2C(=O)CCCC2=O)c(Cl)c1COCC(F)(F)F	-2.15%
CCCCC(=O)Cl	14.6%
COC(=O)C(C)N(C(=O)c1ccco1)c1c(C)cccc1C (configuration not stated)	4.72%
COc1cnc(OC)n2nc(NS(=O)(=O)c3c(OCC(F)F)cccc3C(F)(F)F)nc12	-1.02%
COC1=CC(=O)O[C@@H](CCc2ccccc2)C1	31.4%
ClC(Cl)C(Cl)Cl	21.5%
CCCCCCCC(=O)Cl	5.33%
CCCCCCCCCCCCN(C)C	-6.21%
C=CC[C@]1(O)CC[C@H]2[C@@H]3CCC4=CC(=O)CCC4=C3C=C[C@@]21C	-14.2% [at 28.5 µM]
Cc1cccc2sc3nncn3c12	2.44%
CCCCC(CC)COC(=O)OOC(C)(C)C (configuration not stated)	-19.5%
CNNC	1.35%
C=C(Cl)CSC(=S)N(CC)CC	-31.3%
O=C(CBr)Nc1ccc(Cl)cc1C(=O)c1ccccc1F	-11.9% [at 28.5 µM]
COc1ccc(C=O)cc1O	-32.6%
C[C@]12C=CC(=O)C=C1CC[C@@H]1[C@@H]2CC[C@@]2(C)[C@H]1CC[C@]2(C)O	2.85% [at 28.5 µM]
COc1cc(CC(C)N)c(OC)cc1Br (configuration not stated)	-60.8%
N#CCCl	16%
CCCCCCCCCCCCCN1CC(C)OC(C)C1 (configuration not stated)	-24.8%
Cc1cccc(OP(=O)(Oc2cccc(C)c2)Oc2cccc(C)c2)c1	-12.4%
O=C(Nc1ccc2[nH]ccc2c1)c1cc2cc(F)ccc2n1Cc1cccc(F)c1	-15.7%
CSc1ccc(C(=O)C(C)(C)N2CCOCC2)cc1	-32.6%
COP(=S)(OC)Oc1c(Cl)cc(C)cc1Cl	-32.6%

Biological target: 5-hydroxytryptamine receptor 2A (Homo sapiens) (UniProt P28223)
Assay: 5-hydroxytryptamine receptor 2A (HTR2A) small molecule agonists, cell-based qHTS assay (AID 1963587); further: nearly all actives have a fitted effect of over 30% in size
Conditions: HTR2A-CHO cells, calcium flux fluorescence, agonist mode; series mostly up to 76.8 µM; activation: at the top concentration
Procedure, shortened: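 Kinetic calcium-flux fluorescence (2 min, 1 sec intervals) after compound addition in agonist mode. HTR2A-CHO cells were cultured 18 h, then dye-loaded 1 h at 37 C.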

SMILES	activation
O=[N+]([O-])c1ccc2c3c(cccc13)CC2	1.16%
CCCN(CCC)C(=O)Cc1c(-c2ccc(Cl)cc2)nc2ccc(Cl)cn12	1.25% [at 35.6 µM]
CC(C)[C@H](C(=O)O[C@H](C#N)c1cccc(Oc2ccccc2)c1)c1ccc(Cl)cc1	-0.0609%
CCC(C(N)=O)N1CCCC1=O (configuration not stated)	3.28% [at 35.6 µM]
CCOC(=O)C(Cl)Cc1cc(-n2nc(C)n(C(F)F)c2=O)c(F)cc1Cl (configuration not stated)	-0.66%
CCO/N=C(\CC)C1=C(O)CC(c2c(C)cc(C)cc2C)CC1=O (configuration not stated)	12.3%
Oc1ccc2ccc3cccc4ccc1c2c34	16.8%
O=C(O)CCCCCCNC1c2ccccc2CCc2ccccc21	-12.3% [at 35.6 µM]
COP(=O)(OC)O/C(=C\Cl)c1cc(Cl)c(Cl)cc1Cl	-0.157%
CS(=O)(=O)c1ccc(C(=O)C2C(=O)CCCC2=O)c(Cl)c1COCC(F)(F)F	0.295%
CCCCC(=O)Cl	2.43%
COC(=O)C(C)N(C(=O)c1ccco1)c1c(C)cccc1C (configuration not stated)	-9.08%
COc1cnc(OC)n2nc(NS(=O)(=O)c3c(OCC(F)F)cccc3C(F)(F)F)nc12	-0.348%
COC1=CC(=O)O[C@@H](CCc2ccccc2)C1	7.34%
O=C1C(Cl)C(CCl)CN1c1cccc(C(F)(F)F)c1 (configuration not stated)	19.9%
ClC(Cl)C(Cl)Cl	0.751%

SMILES	activation
CCCCCCCC(=O)Cl	-5.58%
O=[N+]([O-])c1cc([N+](=O)[O-])c2ccccc2c1	-3.1%
CCCCCCCCCCCCN(C)C	-2.7%
C=CC[C@]1(O)CC[C@H]2[C@@H]3CCC4=CC(=O)CCC4=C3C=C[C@@]21C	-2.25% [at 35.6 µM]
Cc1cccc2sc3nncn3c12	-2.7%
CCCCC(CC)COC(=O)OOC(C)(C)C (configuration not stated)	-1.21%
CCOP(=O)(OCC)O/C(=C/Cl)c1ccc(Cl)cc1Cl	0.291%
CNNC	-1.32%
C=C(Cl)CSC(=S)N(CC)CC	-0.311%
O=C(CBr)Nc1ccc(Cl)cc1C(=O)c1ccccc1F	-16.2% [at 35.6 µM]
Nc1ccc(Cl)cc1C(=O)c1ccccc1F	0.736% [at 35.6 µM]
COc1ccc(C=O)cc1O	-3.68%
C[C@]12C=CC(=O)C=C1CC[C@@H]1[C@@H]2CC[C@@]2(C)[C@H]1CC[C@]2(C)O	7.7% [at 35.6 µM]
N#CCCl	0.0729%
CCCCCCCCCCCCCN1CC(C)OC(C)C1 (configuration not stated)	1.86%
CCN(CC)c1c([N+](=O)[O-])cc(C(F)(F)F)c(N)c1[N+](=O)[O-]	-6.98%
